# The panel holds about 83,000 compounds, 20% with a hit somewhere; the sample as a whole holds those more often.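 Each cell line was grown in a 96-well plate and treated with one concentration of compound for 48 hours. Values below 10 were considered active.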 The source made the active and inactive calls.
# Test system: RPMI-8226 leukemia
# Test: NCI-60 one-dose screen, 48 h (100 = growth as untreated, 0 = no growth, -100 = all killed)
# Conditions: 10 µM unless noted
# Method: Growth inhibition of the RPMI-8226 human tumor cell line is measured as a screen for anti-cancer activity. Cells are grown in 96 well plates and exposed to the test compound for 48 hours. Compounds are tested at a single concentration, which is 10^-5 M for most compounds. The reported endpoint is percent growth (GI% or GIPRCNT), where numbers from 0 - 100% represent growth inhibition, and numbers from -100% - 0 represent cell death. For example, a value of 40 represents 60% growth inhibition. A value of 0 means no net growth occurred over the course of the experiment. A value of -40 indicates 40% of cells at the beginning of the experiment died by the end of the experiment. A value of -100 means all cells are dead at the end of the experiment.
# NCI-60 Human Tumor Cell Lines Screen was performed using the standard one-dose NCI protocol, which is described in more detail at https://dtp.cancer.gov/discovery_development/nci-60/default.htm.
# Compounds with GIPRCNT values below 10 were considered active. Activity score was based on GIPRCNT using the following formula: […]
# Score is 0 for GIPRCNT values of 100 or above, 50 for GIPRCNT values of 0, and 100 for GIPRCNT values of -100.
row,Compound,growth
1,C=C(C(N)=O)C(N)C(=O)O (stereo not given),104% (inactive)
2,CCC1C[N+]2=C(c3cc(OC)c(OC)cc3CC2)c2c1cc1n2CCc2cc(OC)c(OC)cc2-1 (stereo not given),11.6% (inactive)
3,COc1cc(NCc2ccc3nc(N)nc(N)c3c2C)cc(OC)c1OC (tested in a mixture with another compound),41.7% (inactive)
4,O=C1C=CC(=O)N1c1ccc(O)cc1,91.9% (inactive)
5,Cc1ccc(Nc2ccc(O)c3c2C(=O)c2c(O)ccc(Nc4ccc(C)cc4)c2C3=O)cc1,96.6% (inactive)
6,O=C(/C(Cl)=N/O)c1ccc(-c2ccccc2)cc1,85.2% (inactive)
7,O=C(c1ccccc1)C(Br)[N+](=O)[O-] (stereo not given),75.9% (inactive)
8,CCCCCCCCC(=O)OCCCC(CCC(CCC1CCCO1)OC(=O)CCCCCCCC)OC(=O)CCCCCCCC (stereo not given),112% (inactive)
9,O=C(CCl)N1c2ccccc2Sc2c1ccc1ccccc21,36.1% (inactive)
10,Nc1nc(N)c2cc(Sc3cccc(C(F)(F)F)c3)ccc2n1,5.83% (active)
11,Oc1ccccc1N=Cc1ccccc1,62.9% (inactive)
12,COC(=O)c1cc([N+](=O)[O-])cc([N+](=O)[O-])c1Cl,87.1% (inactive)
13,O=[N+]([O-])c1ccc2c(c1)Cc1ccccc1-2,121% (inactive)
14,Nc1ccc(C(=O)/C=C/c2ccccc2)cc1,43% (inactive)
15,COC(=O)[C@]1(C)CCC[C@]2(C)c3ccc(C(C)C)cc3C(=O)[C@@H](Br)[C@@H]12,81.1% (inactive)
16,O=C(CCl)N(c1ccccc1)c1ccccc1,109% (inactive)
17,O=[N+]([O-])c1ccc(N2CCN(Cc3ccccc3)CC2)c2c1no[n+]2[O-],-15.1% (active)
18,O=C(Nc1ccc(Cl)c(Cl)c1)Nc1ccccc1O,18.8% (inactive)
19,NC(=S)N/N=C\c1nccc2c(N)cccc12,15.5% (inactive)
20,O=C1Nc2ccc(Br)cc2C1=O,96.4% (inactive)

row,Compound,growth
1,Cc1cc2nc(CC(=O)c3ccncc3)c(=O)[nH]c2cc1C,103% (inactive)
2,CC(=O)c1ccc2c(c1)CCc1ccccc1-2,108% (inactive)
3,COC1CC(C)C(OC)c2cc(O)cc(c2O)NC(=O)/C(C)=C/C=C\C(C)C(OC(N)=O)/C(C)=C\C(C)C1OC (stereo not given),1.65% (active)
4,Cc1ccccc1NC(=O)Cc1csc2[n+]1C(=O)/C(=C/c1ccc([N+](=O)[O-])cc1)S2,91.2% (inactive)
5,CN(C)c1ccc(/C=C/c2sc3ccc4ccccc4c3[n+]2C)cc1,-26.6% (active)
6,Oc1ccc(Nc2ccc3ccccc3c2)cc1,58.6% (inactive)
7,CCc1cnc2ccccc2c1/C=C/c1ccc(N(C)C)cc1,67.3% (inactive)
8,CCCCCCCCCCCCCCCC[N+]1(C)CCCC1c1cccnc1 (stereo not given),21% (inactive)
9,CCN1/C(=C/C(C)=C/c2sc3ccc4ccccc4c3[n+]2CC)Sc2ccc3ccccc3c21,-58.1% (active)
10,NC(=S)N/N=C\c1nccc2c(C(F)(F)F)cccc12,-13.9% (active)
11,NC(=Nc1nc(-c2ccccn2)cc2ccccc12)c1ccccn1,-11.3% (active)
12,CCC(C)(O)Cc1ccc(Cl)cc1 (stereo not given),105% (inactive)
13,CN(C)c1ccc2cc3c(cc2c1)Oc1ccccc1N3.[Cl][Zn][Cl],48.9% (inactive)
14,COC(=O)c1nc(=S)[nH]c(C(=O)OC)c1C(=O)c1ccc(Cl)c(Cl)c1,105% (inactive)
15,Oc1ccc2c(c1)CCc1ccccc1-2,105% (inactive)
16,O=C1c2ccccc2C(=O)c2c(O)c(Cl)cc(O)c21,96.4% (inactive)
17,Nc1nc(-c2ccccc2)nc(N)c1N=O,41% (inactive)
18,O=[N+]([O-])CC(O)c1ccccc1 (stereo not given),89.7% (inactive)
19,CCOc1ccc(C(CN2CCOCC2)C(C)=O)cc1OC (stereo not given),62.3% (inactive)
20,Cc1cc(C(=C2C=CC(=Nc3ccccc3)C=C2)c2ccc(Nc3ccccc3)cc2)ccc1N,4.29% (active)
